Laboratory results from PubChem BioAssay.
The source made the active and inactive calls.

What was measured:
[1] = tested on: Human papillomavirus type 1a protein E7 (residues 44-93); experiment: HPV1a E7 fragment binders on microarrays, primary screen, biochemical, small-molecule microarray, residues 44-93, 635 nm fluorescence (AID 1108); settings: small-molecule microarray binding, fluorescence 635 nm; higher = more signal;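 further: E7 fragment applied at 1 µg/mL in TBST for 1 h at 4 C; score combines spot fluorescence with its signal to noise ratio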
[2] = modulators of HCV replicon luciferase signal, primary screen, HCV replication inhibitor project, Huh7 cells, luciferase reporter (AID 1109); settings: 48 h, higher = more signal;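 further: huh7 hepatoma cells harbouring a luciferase neomycin HCV replicon reporter; luciferase luminescence as measure of HCV replicon replication; test concentration not given here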
[3] = molecular target: Left-right determination factor 2 (Homo sapiens) (UniProt O00292); experiment: LEFTY2 binders on small-molecule microarrays, primary screen, biochemical, small-molecule microarray, 635 nm fluorescence scan (AID 1110); settings: LEFTY2 binding, higher = more signal
Left-right determination factor 2 (Homo sapiens), sequence (O00292 whole entry, looked up): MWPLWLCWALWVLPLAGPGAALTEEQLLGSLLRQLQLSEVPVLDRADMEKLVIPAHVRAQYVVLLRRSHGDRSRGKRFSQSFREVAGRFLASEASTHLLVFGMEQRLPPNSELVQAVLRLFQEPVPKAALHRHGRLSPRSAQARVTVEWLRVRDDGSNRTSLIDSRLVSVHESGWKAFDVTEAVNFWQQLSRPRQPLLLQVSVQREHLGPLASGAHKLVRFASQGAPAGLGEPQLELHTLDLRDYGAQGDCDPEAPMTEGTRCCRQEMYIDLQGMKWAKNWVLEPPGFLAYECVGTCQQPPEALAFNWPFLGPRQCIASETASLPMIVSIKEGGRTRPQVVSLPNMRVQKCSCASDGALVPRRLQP

[4] = molecular target: Calmodulin-1 (Homo sapiens) (UniProt P0DP23); experiment: CALM1 binders on microarrays, EGTA buffer, profiling panel, biochemical, small-molecule microarray, Cy5-labelled CALM1 (AID 1111); settings: Cy5-CALM1 binding fluorescence, higher = more signal;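 further: labelled calmodulin applied in Tris saline Tween buffer holding calcium plus EGTA and DTT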
[5] = molecular target: Calmodulin-1 (Homo sapiens) (UniProt P0DP23); experiment: calcium-bound CALM1 binders on microarrays, profiling panel, artefact control for SMM control-protein annotation, biochemical, small-molecule microarray, Cy5-labelled CALM1, plus calcium (AID 1112); settings: Cy5-CALM1 binding fluorescence, higher = more signal;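 further: score merges spot fluorescence with signal to noise from triplicate slides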
[6] = small-molecule microarray binders of probe aWnt5a, primary screen, biochemical, biotinylated probe, 635/667 nm fluorescence (AID 1113); settings: higher = more signal;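 further: score merges 667 nm fluorescence intensity with signal-to-noise per printed feature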
[7] = small-molecule microarray binders of probe aShh, primary screen, biochemical, biotinylated probe, 635/667 nm fluorescence (AID 1114); settings: higher = more signal;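 further: probe is biotin-labelled aShh protein from a stem cell growth factor screen; measures binding of labelled protein to compounds printed on the slide; score merges feature fluorescence at 667 nm with signal-to-noise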
[8] = small-molecule microarray binders of probe aNog, primary screen, biochemical, biotinylated probe, 635/667 nm fluorescence (AID 1115); settings: higher = more signal;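 further: probe is biotinylated aNog protein used at 0.15 µg/mL for 1 h at 4 C; z-score combines 667 nm fluorescence of each spot with its signal to noise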
[9] = molecular target: Torsin-1A-interacting protein 1 (Homo sapiens) (UniProt Q5JTV8); experiment: LAP1 binders from COS7 cell lysate, primary screen, small-molecule microarray, 635/667 nm fluorescence (AID 1116); settings: COS7-hLAP1 lysate binding, 635 nm fluorescence, higher = more signal
Torsin-1A-interacting protein 1 (Homo sapiens), sequence (Q5JTV8 whole entry, looked up): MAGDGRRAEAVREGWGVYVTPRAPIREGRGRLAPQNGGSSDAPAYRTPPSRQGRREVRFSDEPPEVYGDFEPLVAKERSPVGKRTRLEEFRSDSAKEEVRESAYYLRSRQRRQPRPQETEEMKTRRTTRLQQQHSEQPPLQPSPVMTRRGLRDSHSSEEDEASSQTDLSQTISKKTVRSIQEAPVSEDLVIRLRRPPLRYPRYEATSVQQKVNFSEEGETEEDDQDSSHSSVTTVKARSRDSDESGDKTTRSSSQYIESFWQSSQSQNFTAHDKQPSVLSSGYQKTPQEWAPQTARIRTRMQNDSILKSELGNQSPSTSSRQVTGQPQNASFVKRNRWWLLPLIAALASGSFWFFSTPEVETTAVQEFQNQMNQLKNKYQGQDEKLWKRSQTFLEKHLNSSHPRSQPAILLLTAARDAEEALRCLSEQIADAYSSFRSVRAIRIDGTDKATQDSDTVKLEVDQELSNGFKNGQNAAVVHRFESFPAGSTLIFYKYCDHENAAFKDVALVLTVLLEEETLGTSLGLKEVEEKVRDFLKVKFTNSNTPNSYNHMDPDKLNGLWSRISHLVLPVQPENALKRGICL

[10] = molecular target: Alpha-bungarotoxin (Bungarus multicinctus) (UniProt P60615); experiment: alpha-bungarotoxin binders on microarray, profiling panel, artefact control for SMM control protein annotation, biochemical, small-molecule microarray, Alexa647 label, 635/667 nm fluorescence (AID 1117); settings: alpha-BTX-A647 binding fluorescence, higher = more signal
Alpha-bungarotoxin (Bungarus multicinctus), sequence (P60615 whole entry, looked up): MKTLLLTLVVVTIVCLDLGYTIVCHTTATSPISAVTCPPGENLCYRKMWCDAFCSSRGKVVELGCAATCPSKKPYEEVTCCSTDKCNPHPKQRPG

[11] = molecular target: Albumin (Bos taurus) (UniProt P02769); experiment: bovine serum albumin binders on microarray, profiling panel, artefact control for SMM control protein annotation, biochemical, small-molecule microarray, Alexa647 label, 635/667 nm fluorescence (AID 1118); settings: BSA-A647 binding, fluorescence 635 nm, higher = more signal;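 further: score merges 667 nm emission intensity and signal-to-noise per printed compound spot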
Albumin (Bos taurus), sequence (P02769 whole entry, looked up): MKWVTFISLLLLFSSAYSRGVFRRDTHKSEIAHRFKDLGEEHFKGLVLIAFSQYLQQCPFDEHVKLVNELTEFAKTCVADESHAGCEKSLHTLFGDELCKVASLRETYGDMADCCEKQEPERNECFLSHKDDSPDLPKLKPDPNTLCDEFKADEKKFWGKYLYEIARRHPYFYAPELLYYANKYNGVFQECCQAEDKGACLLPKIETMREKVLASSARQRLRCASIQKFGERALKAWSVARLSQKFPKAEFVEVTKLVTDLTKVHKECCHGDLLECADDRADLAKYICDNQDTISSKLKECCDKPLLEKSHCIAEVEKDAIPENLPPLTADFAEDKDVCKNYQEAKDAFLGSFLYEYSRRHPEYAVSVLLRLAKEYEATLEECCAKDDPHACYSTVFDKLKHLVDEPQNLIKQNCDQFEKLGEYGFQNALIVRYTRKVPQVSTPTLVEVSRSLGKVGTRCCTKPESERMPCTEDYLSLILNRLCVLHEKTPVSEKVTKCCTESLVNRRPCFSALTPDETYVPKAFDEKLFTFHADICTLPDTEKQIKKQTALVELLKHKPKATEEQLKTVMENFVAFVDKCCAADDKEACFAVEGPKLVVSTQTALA

[12] = small-molecule microarray binders of probe aXIP, primary screen, biochemical, NeuroSMM set, 635/667 nm fluorescence (AID 1119); settings: higher = more signal, called active from +8 up or from −8 down;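 further: probe is the protein aXip251-270 applied at 1 µg/mL to compound-printed slides; binding of probe to printed compounds measured as 667 nm fluorescence plus signal to noise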
[13] = small-molecule binders of probe aNOTCH3, primary screen, biochemical, small-molecule microarray, 635/667 nm fluorescence (AID 1120); settings: higher = more signal;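 further: probe is a biotin-tagged antibody raised against NOTCH3 rather than NOTCH3 protein; score merges spot fluorescence near 667 nm with spot signal to noise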
[14] = small-molecule binders of probe aNOTCH2, primary screen, biochemical, small-molecule microarray, 635/667 nm fluorescence (AID 1121); settings: higher = more signal;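 further: score merges feature fluorescence read at 667 nm with its signal to noise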
[15] = molecular target: Carbonic anhydrase 2 (Homo sapiens) (UniProt P00918); experiment: CAII small-molecule binders, profiling panel, biochemical, small-molecule microarray, Alexa647-labelled CAII (AID 1122); settings: CAII-A647 binding fluorescence, higher = more signal
[16] = COS7 lysate on small-molecule microarray, probe aHis, 635 nm (AID 1123); settings: COS7 cell lysate, fluorescence, higher = more signal;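 further: z-score combines 667nm fluorescence intensity with signal-to-noise per printed compound spot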
[17] = compound binding in COS7 lysate, probe aLAP1, primary screen, cell lysate, small-molecule microarray (AID 1124); settings: probe aLAP1, fluorescence, higher = more signal;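 further: lysate comes from COS7 cells expressing LAP1 and is applied at 0.3 µg/mL; score merges spot fluorescence near 667 nm with signal-to-noise over triplicate slides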
[18] = tested on: Sam68 (KHDRBS1); experiment: Sam68 small-molecule binders, primary screen, biochemical, small-molecule microarray, 635 nm fluorescence (AID 1125); settings: small-molecule microarray binding, higher = more signal;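 further: score merges 667 nm channel intensity with signal to noise over triplicate slides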
[19] = tested on: Chordin-like protein 2 (CHRDL2); experiment: CHRDL2 small-molecule binders, primary screen, biochemical, small-molecule microarray, 635 nm fluorescence (AID 1126); settings: small-molecule microarray binding, fluorescence 635 nm; higher = more signal;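 further: printed compound slides probed with Chrdl2 protein at 4 µg/mL for 1 h at 4 C; score merges 667 nm emission intensity with signal to noise over three replicate slides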
[20] = molecular target: Concanavalin-A (Canavalia ensiformis) (UniProt P02866); experiment: ConA small-molecule binders, primary screen, artefact control for SMM control protein annotation, biochemical, small-molecule microarray, Alexa647 label, 635 nm (AID 1127); settings: ConA-A647 binding fluorescence, higher = more signal;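 further: z combines 667 nm emission intensity with signal-to-noise across three replicate slides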
Concanavalin-A (Canavalia ensiformis), sequence (P02866 whole entry, looked up): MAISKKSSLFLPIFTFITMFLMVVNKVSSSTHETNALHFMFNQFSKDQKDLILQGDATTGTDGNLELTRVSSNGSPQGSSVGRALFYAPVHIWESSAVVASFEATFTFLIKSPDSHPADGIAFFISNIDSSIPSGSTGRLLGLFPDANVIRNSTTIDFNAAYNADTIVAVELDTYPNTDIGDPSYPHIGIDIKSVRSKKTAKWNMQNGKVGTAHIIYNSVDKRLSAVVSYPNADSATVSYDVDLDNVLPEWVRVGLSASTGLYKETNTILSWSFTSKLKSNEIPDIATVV

Row | Structure (SMILES) | composite z-score [1] | z-score [2] | composite z-score [3] | composite z-score [4] | composite z-score [5] | composite z-score [6] | composite z-score [7] | composite z-score [8] | composite z-score [9] | composite z-score [10] | composite z-score [11] | composite Z-score [12] | composite z-score [13] | composite z-score [14] | composite z-score [15] | composite z-score [16] | composite z-score [17] | composite z-score [18] | composite z-score [19] | composite z-score [20]
1 | COCCOC(=O)N1C(=O)[C@@]2(c3cc(C#CCC(C(=O)OC)C(=O)OC)ccc31)[C@H](c1ccc(O)cc1)N1[C@H](c3ccccc3)[C@H](c3ccccc3)OC(=O)[C@H]1[C@@H]2C(=O)Nc1nc2ccccc2s1 | 1.11 | -0.149 | 0.616 | 1.38 | -0.563 | -0.0684 | -0.017 | 0.112 | 0.83 | 2.23 | 0.703 | 0.179 (inactive) | 0.146 | -0.126 | 0.342 | 1.17 | 0.447 | 1.3 | 0.627 | 1.15
2 | C=C(COC)/C(=C/C[C@H](OC(C)=O)c1ccccc1OCCO)c1cc(C(=O)OC)ccc1OC | 0.992 | -1.91 | -0.138 | -0.471 | -1.12 | -0.124 | 0.13 | -0.194 | -0.134 | 1.63 | 0.524 | 0.131 (inactive) | -0.129 | -0.113 | 0.467 | 1.82 | -0.175 | 0.44 | -0.152 | 0.362
3 | O=C(NC1CC1)[C@@H]1c2ccccc2C(=O)N(Cc2cc(C(F)(F)F)cc(C(F)(F)F)c2)[C@H]1c1ccc(CO)cc1 | 1.35 | -1.02 | -0.876 | 0.146 | -0.366 | -0.0203 | -0.517 | 0.431 | -0.0446 | 0.955 | -0.148 | -0.563 (inactive) | -0.352 | -0.102 | 0.679 | 1.29 | 0.174 | 0.157 | -0.936 | 0.321
4 | CC(C)=C1C(=O)C(c2ccccc2)=C2CN3C(=O)N(CCc4ccccc4)C(=O)[C@]3(C)[C@H]21 | 0.186 | -0.44 | -0.245 | 1.16 | 0.0844 | 0.0825 | 0.748 | 0.794 | 0.149 | 0.196 | 0.826 | 0.432 (inactive) | 0.0162 | 0.166 | 0.373 | 1.23 | -0.414 | 0.141 | -0.686 | 0.809
5 | CN(C)CCCCNC(=O)[C@H]1C[C@H]2C(=O)NCC(=O)N2[C@H]1c1ccc(O)cc1 | -0.392 | 0.143 | -0.735 | -0.608 | 0.577 | -0.145 | -0.501 | -0.248 | -0.38 | 0.52 | -0.411 | 0.312 (inactive) | -0.368 | -0.13 | 0.712 | 0.0967 | -0.537 | -0.714 | 0.367 | 0.342
6 | COc1ccc(C(=O)Nc2ccc3c(c2)[C@@]2(O[C@H](CCO)[C@@H]([Si](C)(C)c4ccc(OC)cc4)[C@@H]2C)C(=O)N3Cc2ccccc2)cc1 | 1.28 | -5.23 | 0.219 | 0.397 | 0.238 | -0.0599 | -0.0782 | 0.56 | 0.518 | 0.399 | -0.351 | 0.004 (inactive) | -0.0647 | -0.0357 | 0.124 | 0.88 | 0.556 | 0.973 | 0.268 | 0.637
7 | CN(C)CCCNC(=O)[C@@H]1c2ccccc2C(=O)N(Cc2ccccc2C(F)(F)F)[C@H]1c1ccc(CO)cc1 | -0.242 | -1.68 | -1.42 | -0.206 | -0.263 | -0.1 | -0.138 | -0.163 | 0.689 | 0.542 | 0.334 | 0.0871 (inactive) | -0.0106 | -0.0996 | 0.338 | 1.35 | 0.2 | 0.793 | -1.5 | 0.0021
8 | C=CCNC(=O)[C@H]1[C@@H]2C(=O)O[C@@H](c3ccccc3)[C@@H](c3ccccc3)N2[C@@H](c2ccc(OCCO)cc2)[C@]12C(=O)Nc1ccc(C#CC3(O)CCCCCC3)cc12 | 1.24 | -2.33 | 0.954 | 1.29 | 0.229 | -0.0607 | -0.0146 | 0.74 | 1.47 | 1.74 | 0.483 | 0.238 (inactive) | 0.257 | 0.0111 | 0.184 | 1.29 | 1.09 | 1.34 | 0.721 | 1.13
9 | COc1ccc(C(O)C2C=CC3C(=O)N(c4ccccc4)C(=O)C3N2Nc2ccc([N+](=O)[O-])cc2)c2ccccc12 (stereo not given) | 1.45 | -0.749 | -0.0163 | 1.86 | 0.554 | 0.062 | 0.204 | 1.61 | 1.6 | 2.54 | 0.941 | 0.372 (inactive) | 0.155 | 0.0702 | 0.575 | 2.5 | 1.44 | 1.3 | 0.308 | 1.22
10 | C=CCNC(=O)[C@@H]1[C@H]2C(=O)O[C@H](c3ccccc3)[C@H](c3ccccc3)N2[C@H](c2ccc(OCCO)cc2)[C@@]12C(=O)Nc1ccc(C#CC3(O)CCCCCC3)cc12 | 1.12 | -2.43 | 0.367 | 0.92 | 0.0835 | -0.0203 | -0.278 | 0.822 | 0.699 | 1.35 | 0.692 | -0.058 (inactive) | 0.13 | -0.11 | 0.42 | 1.86 | 0.637 | 1.3 | 0.253 | 1.19
11 | CC(C)[Si](C#CCCc1ccccc1)(O[C@H](c1ccccc1)c1cn(Cc2ccccc2)nn1)C(C)C | 1.32 | -1.53 | 0.345 | 0.138 | -0.662 | -0.0239 | -0.338 | -0.0827 | 0.427 | 0.544 | 0.246 | 0.546 (inactive) | 0.073 | -0.115 | 0.204 | 1.12 | 0.0218 | 1.02 | 0.721 | 0.949
